Cruzain inh noDet: blocks cruzain activity in detergent-free assay; purified cruzain, Z-FR-AMC fluorescence, no detergent; Potency, µM, for inactives: max response, negative = inhibition, usual class: inhibitors; 2.3% of 200,000 active; AID 1476;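 further: plate controls were enzyme without inhibitor for no effect and buffer without enzyme for full effect; nearly all actives have a fitted effect of over 40% in size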
Target sequence (P25779 123-467 limits assumed): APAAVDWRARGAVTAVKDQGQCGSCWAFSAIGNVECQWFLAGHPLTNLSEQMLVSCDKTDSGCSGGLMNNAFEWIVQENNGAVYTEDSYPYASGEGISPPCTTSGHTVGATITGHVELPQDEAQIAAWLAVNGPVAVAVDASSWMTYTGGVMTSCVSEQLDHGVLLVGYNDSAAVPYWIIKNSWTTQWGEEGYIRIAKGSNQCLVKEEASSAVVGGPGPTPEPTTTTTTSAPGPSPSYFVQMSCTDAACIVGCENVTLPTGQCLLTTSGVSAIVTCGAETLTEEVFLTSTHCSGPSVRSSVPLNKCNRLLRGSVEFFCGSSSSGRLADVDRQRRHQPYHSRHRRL
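Purified cruzain at 1.5 nM, pre-incubated 15 min with compound at room temperature in 100 mM sodium acetate pH 5.5, 5 mM DTT, 0.00005% Triton X-100. Reaction started with 2 uM Z-FR-AMC; AMC fluorescence increase over 60 s gives rate.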
Cruzain Triton: inhibitors of Trypanosoma cruzi cruzain with detergent; P25779; Potency, µM, for the others: max response, negative = inhibition, usual class: inhibitors; purified cruzain, Z-FR-AMC fluorescence, 0.01% Triton; 0.43% of 200,000 active;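 further: plate controls were neutral wells for no effect and buffer without enzyme for full effect; nearly all actives have a fitted effect of over 40% in size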
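Cruzain (1.5 nM) preincubated 15 min at RT with compound in 100 mM sodium acetate pH 5.5, 5 mM DTT, 0.01% Triton X-100. Reaction started with 2 uM Z-FR-AMC; AMC fluorescence (ex 360/em 450 nm) change over 60 s gave rate.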
* hit, by the source's call; u = inconclusive. A selection: hits, their analogues and other compounds. The true share with any hit is near 2.5%. The call rests on the fitted dose curve; in most records, active means well fitted curve in the direction sought with a large enough effect; inconclusive means small, poorly fitted or top-dose-only effect, or another doubt; inactive means no such curve, though single readings can be large; an effect the other way counts as inactive or inconclusive. Potency means the concentration at half of the fitted maximal effect.

SMILES | Cruzain inh noDet | Cruzain Triton
O=C(NC(=S)Nc1ccccc1N1CCOCC1)c1ccc(-c2cccc(Cl)c2)o1 | u | -0.8%
CCOC(=O)Nc1ccc2c(c1)Nc1ccccc1S2 | 25.1µM* | -11.3%
Cc1ccccc1N1C(=O)CC(Sc2nnc(-c3ccccc3)o2)C1=O (configuration not stated) | 3.1% | -3.2%
COC(=O)Cn1c(C(=O)N(C)C)cc2c1C[C@H]1CN(C(=O)c3ccccc3)[C@@](Cc3ccc(OC)cc3)(C(=O)OC)[C@@H]21 | u | -0.5%
CCOC(=O)c1ccc(N2C(=O)c3n[nH]c(-c4cccs4)c3C2c2ccc(OCC)cc2)cc1 (configuration not stated) | u | -3.1%
O=C(NCC#CCOCc1ccccc1)c1ccccc1 | 12.6µM* | 11.2µM*
COc1cccc(Oc2nc(C)nc3c2oc2ccccc23)c1 | u | -4.2%
O=C(Nc1ccc2oc(-c3ccc4ccccc4c3)nc2c1)c1cc(Br)ccc1Cl | -0.5% | -0.1%
CC(Oc1ccccc1)C(=O)Nc1cccc(-c2cn3cccnc3n2)c1 (configuration not stated) | 7.9% | -21.9%
Cc1ccc2nc(SCC(=O)Nc3ccc(C)c([N+](=O)[O-])c3)[nH]c2c1 | -0.8% | -25.7%
CC(C)N(C(=O)COC(=O)CNC(=O)c1ccc(Br)cc1)c1ccccc1 | 15.8µM* | 15.8µM*
Cc1ccc(CC(=O)Nc2c(C(=O)N3CCN(c4ccccc4)CC3)oc3ccccc23)cc1 | 10.2% | -5.4%
O=S(=O)(c1ccc(-c2cc(C(F)(F)F)on2)s1)N1CCN(c2cccc(Cl)c2)CC1 | 15.2% | 5.4%
Cc1ccc(N(CC(O)Cn2c3ccccc3c3ccccc32)S(=O)(=O)c2ccc(F)cc2)cc1 (configuration not stated) | 8.2% | 11.4%
COc1ccccc1/C=C/C(=O)NC(=S)Nc1ccc(S(=O)(=O)N(C)c2ccccc2)cc1 | 3.98µM* | 2.3%
CCC(=O)NC(=S)Nc1ccc(NC(=O)c2ccc(C)c([N+](=O)[O-])c2)cc1 | 10µM* | -2.5%
O=C(NCc1cccnc1)c1sc2cc(Cl)ccc2c1Cl | 0.1% | -10.6%
O=C(O)CSc1nnc2c3ccccc3c3ccccc3c2n1 | -5.8% | -3.2%
Cc1cccc(NC(=O)c2oc3ccc(S(=O)(=O)N(C)C4CCCCC4)cc3c2C)c1C | 5.1% | 0.9%
CC(/C=C1\SC(=S)N(NC(=O)c2ccc(C)cc2)C1=O)=C\c1ccccc1 | 31.6µM* | -6.0%
O=C(Nc1cccc(-c2nc3cccnc3s2)c1)C1c2ccccc2Oc2ccccc21 | 20µM* | -0.2%
Cc1cc(C(=O)COC(=O)c2ccc(O)cc2)c(C)n1CC1COc2ccccc2O1 (configuration not stated) | 25.1µM* | -4.1%
CCN(CC)S(=O)(=O)c1ccc(C(=O)NCCSc2c(-c3ccc(C)cc3)[nH]c3ccccc23)cc1 | 25.1µM* | -0.9%
O=C(c1ccc2c(c1)N(Cc1ccccc1F)C(=O)c1ccccc1S2=O)N1CCC(Cc2ccccc2)CC1 (configuration not stated) | -24.0% | -0.2%
CNC(=O)c1c(NC(=O)c2nc(SCc3ccc(C)cc3)ncc2Cl)sc2c1CCCC2 | -1.6% | -0.5%
SMILES | Cruzain inh noDet | Cruzain Triton
O=[N+]([O-])c1ccc(/C=C/c2ccc3cccc([N+](=O)[O-])c3n2)cc1 | 12.6µM* | -5.6%
CCOC(=O)c1ccc(N2C(=O)c3n[nH]c(-c4cccs4)c3C2c2ccc(CC)cc2)cc1 (configuration not stated) | 5.01µM* | -6.1%
COc1ccc(-c2onc3ccc(Cl)cc23)cc1 | -4.7% | -5.1%
Cc1ccccc1OCc1ccc(-c2nc(C#N)c(NCc3cccnc3)o2)o1 | u | -9.6%
CS(=O)(=O)N1CCc2cc(-c3csc(NC(=O)Cc4cccs4)n3)ccc21 | 20µM* | 3.0%
Cc1ccc(NC(=O)COC(=O)/C=C/c2cccs2)cc1 | -7.7% | 0.1%
CCc1ccc2occ(CC(=O)Nc3ccccc3C(F)(F)F)c2c1 | -9.2% | -2.1%
COc1ccc(CNC(=O)COC(=O)c2cc(-c3ccc(Cl)s3)nc3ccccc23)cc1 | -18.0% | 3.9%
Fc1ccccc1-n1ncc2c1ncn1nc(Cc3ccccc3)nc21 | -3.9% | -6.0%
O=C(CN1CCN(c2nc(-c3ccccc3)cs2)CC1)Nc1ccc2c(c1)OCO2 | 25.1µM* | 2.4%
Cc1ccc(C(=O)c2cn(CC(=O)NCc3ccccc3Cl)c3nc(C)ccc3c2=O)cc1 | -6.8% | -1.0%
Cc1cc(/C=N/NC(N)=S)c(C)n1-c1ccc(Cl)cc1 | u | 28.2µM*
COC(=O)c1cc2sccc2n1Cc1nc(-c2ccc(C)cc2)oc1C | -5.8% | -7.8%
N#CC1=C2N=C(N)c3c(sc4c3CCCCC4)N2C2=C(C(=O)CCC2)C1c1ccccc1 (configuration not stated) | 25.1µM* | -1.1%

Screening results from PubChem.
